Reference: PubChem BioAssay AID1026 (Columbia University Molecular Screening Center, 2008)
Calls of active or inactive are those of the source. The rule behind the calls is not given here.

What follows are compounds tested against Bifunctional epoxide hydrolase 2 (Homo sapiens) (UniProt P34913) (assay: sEH inhibitor concentration-response potency, dose response, biochemical, human sEH, fluorescence, Infinite200 (AID 1026)). Settings: recombinant human sEH, fluorogenic substrate, at 0.2 µM, stronger effect = higher value.
Bifunctional epoxide hydrolase 2 (Homo sapiens), sequence (P34913 whole entry, looked up): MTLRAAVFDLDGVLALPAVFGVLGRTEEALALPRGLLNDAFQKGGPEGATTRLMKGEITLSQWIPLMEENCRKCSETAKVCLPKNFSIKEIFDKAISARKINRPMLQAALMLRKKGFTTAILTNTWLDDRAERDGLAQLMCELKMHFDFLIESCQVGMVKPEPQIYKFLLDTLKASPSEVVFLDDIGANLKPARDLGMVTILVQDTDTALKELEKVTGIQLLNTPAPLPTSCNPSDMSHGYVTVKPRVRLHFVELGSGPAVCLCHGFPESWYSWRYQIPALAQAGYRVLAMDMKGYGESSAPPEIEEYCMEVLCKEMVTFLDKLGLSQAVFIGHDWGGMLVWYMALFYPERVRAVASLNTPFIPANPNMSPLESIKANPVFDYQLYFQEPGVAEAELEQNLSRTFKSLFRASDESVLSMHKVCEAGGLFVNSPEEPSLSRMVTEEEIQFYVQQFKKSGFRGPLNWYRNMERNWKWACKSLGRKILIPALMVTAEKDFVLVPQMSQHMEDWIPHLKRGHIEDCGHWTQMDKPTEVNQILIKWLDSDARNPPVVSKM
With `CCN(CCNC(=O)C1CCN(Cc2nc(-c3cccc(Cl)c3)oc2C)CC1)c1ccccc1` the inhibition was 45.4% (inactive). `O=C(NCCC1=CCCCC1)C1CCCN(c2nc3ccccc3o2)C1` (stereo not given) was tested, and the inhibition was 53.6% (inactive). In the case of `O=C(N/N=C/c1cccc(O)c1)c1csc2ccccc12`, the inhibition is reported as 54.3% (inactive). `CSc1cccc(NC(=O)Nc2ccc(Cl)cc2)c1` was tested, and the inhibition was 59.3% (inactive). With `O=C(Nc1cccc(F)c1)NC1CCCCC1` the inhibition was 51.9% (inactive). In the case of `O=C(Nc1ccc2c(c1)OCCO2)NC1CCCCC1`, the inhibition is reported as 52.7% (inactive). For `CC(=O)NC1CC2CCCC(C1)N2C(=O)Nc1ccc(Cl)c(C(F)(F)F)c1` (stereo not given), the inhibition was 41.4% (inactive). `Cc1ccc(Cn2ccc(=O)c(Cc3c(Cl)cccc3Cl)c2C)cc1` was tested, and the inhibition was 63.6% (inactive). With `CC(C)CN1C(=O)c2ccc(C(=O)NCc3ccc4c(c3)OCO4)cc2C1=O` the inhibition was 56% (inactive). In the case of `O=C(c1ccc2c(=O)n(Cc3ccc4c(c3)OCO4)c(=S)[nH]c2c1)N1CCCCC1`, the inhibition is reported as 47.4% (inactive).
